Test results as given in PubChem BioAssay AID1159580 (chemical genetic matrix, 2015).
Hit rate of the full screen: of about 5,500 compounds, about 2,000 (36%) were called active. About 18% were inconclusive and are not listed. Rule as the data show it: active = normalized growth mostly below about 0.91 (no sharp cut-off); inconclusive = no clear call, values can overlap the other calls; inactive = mostly above about 0.92. This is one part of the list.

Assay: chemical genetic growth profiling, strain panel (AID 1159580);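 also: tested at 20 µM; growth read once vehicle control cultures reached saturation at 30 °C; 1 = growth at the plate median or of vehicle wells; lower values mean less growth of the strain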
Details: S. cerevisiae deletion strains, growth OD

Measured: normalized growth

Cc1cc(C(=O)N(c2ccccc2)C(C)C2CC2)c(Cl)cc1Cl (stereo unspecified)
inactive: locus YAR019C, strain CDC15, stronger effect = lower value 0.987 | locus YBL105C, strain PKC1, stronger effect = lower value 0.984 | locus YBR135W, strain CKS1, stronger effect = lower value 0.984 | locus YBR136W, strain MEC1, stronger effect = lower value 0.987 | locus YBR160W, strain CDC28, stronger effect = lower value 0.991 | locus YDL017W, strain CDC7, stronger effect = lower value 0.978 | locus YDL028C, strain MPS1, stronger effect = lower value 0.982 | locus YDL101C, strain DUN1, stronger effect = lower value 0.98 | locus YDL108W, strain KIN28, stronger effect = lower value 0.978 | locus YDL132W, strain cdc53, stronger effect = lower value 0.973 | locus YDL214C, strain PRR2, stronger effect = lower value 0.955 | locus YDR052C, strain DBF4, stronger effect = lower value 0.985 | locus YDR054C, strain cdc34, stronger effect = lower value 0.966 | locus YDR226W, strain ADK1, stronger effect = lower value 0.971 | locus YDR477W, strain SNF1, stronger effect = lower value 0.942 | locus YER123W, strain YCK3, stronger effect = lower value 0.943 | locus YER133W, strain GLC7, stronger effect = lower value 0.938 | locus YFL009W, strain cdc4, stronger effect = lower value 0.973 | locus YFL029C, strain CAK1, stronger effect = lower value 0.984 | locus YFR003C, strain YPI1, stronger effect = lower value 0.979 | locus YFR019W, strain FAB1, stronger effect = lower value 0.968 | locus YFR028C, strain CDC14, stronger effect = lower value 0.979 | locus YGR040W, strain KSS1, stronger effect = lower value 0.944 | locus YGR052W, strain FMP48, stronger effect = lower value 0.949 | locus YGR092W, strain DBF2, stronger effect = lower value 0.989 | locus YHR079C, strain IRE1, stronger effect = lower value 0.97 | locus YHR082C, strain KSP1, stronger effect = lower value 0.99 | locus YHR205W, strain SCH9, stronger effect = lower value 0.985 | locus YIL147C, strain SLN1, stronger effect = lower value 0.983 | locus YJL095W, strain BCK1, stronger effect = lower value 0.939 | locus YJL128C, strain PBS2, stronger effect = lower value 0.92 | locus YJL157C, strain FAR1, stronger effect = lower value 0.957 | locus YJR016C, strain ILV3, stronger effect = lower value 0.976 | locus YJR066W, strain TOR1 (second series), stronger effect = lower value 0.921 | locus YJR066W, strain TOR1, stronger effect = lower value 1.03 | locus YKL048C, strain ELM1, stronger effect = lower value 0.966 | locus YKL067W, strain YNK1, stronger effect = lower value 0.955 | locus YKL101W, strain HSL1, stronger effect = lower value 0.953 | locus YKL193C, strain SDS22, stronger effect = lower value 0.977 | locus YKL203C, strain TOR2, stronger effect = lower value 1.01 | locus YLR133W, strain CKI1, stronger effect = lower value 0.965 | locus YLR403W, strain SFP1, stronger effect = lower value 0.993 | locus YML070W, strain DAK1, stronger effect = lower value 0.925 | locus YMR001C, strain CDC5, stronger effect = lower value 0.982 | locus YMR205C, strain PFK2 (second series), stronger effect = lower value 0.958 | locus YMR277W, strain FCP1, stronger effect = lower value 0.972 | locus YNL006W, strain LST8, stronger effect = lower value 0.989 | locus YNL020C, strain ARK1, stronger effect = lower value 0.95 | locus YNL161W, strain CBK1, stronger effect = lower value 0.979 | locus YNL183C, strain NPR1, stronger effect = lower value 1.02 | locus YNL207W, strain RIO2, stronger effect = lower value 0.978 | locus YNL222W, strain SSU72, stronger effect = lower value 0.988 | locus YNL307C, strain MCK1 (second series), stronger effect = lower value 0.941 | locus YOL078W, strain AVO1, stronger effect = lower value 0.98 | locus YOL136C, strain PFK27, stronger effect = lower value 0.936 | locus YOR061W, strain CKA2, stronger effect = lower value 0.958 | locus YOR119C, strain RIO1, stronger effect = lower value 1.02 | locus YOR231W, strain MKK1, stronger effect = lower value 0.95 | locus YOR329C, strain SCD5, stronger effect = lower value 0.984 | locus YPL031C, strain PHO85, stronger effect = lower value 0.939 | locus YPL153C, strain RAD53, stronger effect = lower value 0.921 | locus YPL204W, strain HRR25, stronger effect = lower value 0.918 | locus YPL209C, strain IPL1, stronger effect = lower value 0.985 | locus YPR025C, strain CCL1, stronger effect = lower value 0.991 | locus YPR106W, strain ISR1, stronger effect = lower value 0.982 | locus YPR111W, strain DBF20, stronger effect = lower value 0.97 | strain NNK1, stronger effect = lower value 0.976 | strain TSCII, stronger effect = lower value 0.983
active: locus YHR030C, strain SLT2, stronger effect = lower value 0.8 | locus YLR113W, strain HOG1, stronger effect = lower value 0.808 | locus YPL256C, strain CLN2, stronger effect = lower value 0.848
